High-throughput results: PubChem BioAssay, several laboratories
Compounds with a hit are over-represented: about 1.7% of the library has one in this group of screens.
DUSP3 inh: blocks human VHR1 dual specificity phosphatase; recombinant VHR phosphatase, pNPP absorbance; AID 1654; inhibition, % at 13.3 µM; 290,000 compounds, 0.52% hits; in the data active = inhibition above about 50%
PriA SSB inh: blocks PriA binding to SSB C-terminal tail | inhibition, % at 33 µM | AlphaScreen SSBct-PriA binding, biotinylated peptide | 430,000 compounds, 0.6% hits; in the data active = inhibition mostly above about 37%, no sharp cut-off; inactive = mostly below about 20%;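 also: plate controls were negative control peptide for no effect and reference peptide for full effect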
RecA intein inh: inhibitors of M. tuberculosis RecA intein splicing; P9WHJ3; cell-free RecA intein splicing, fluorescence; inhibition, % (concentration not given with the values); 290,000 compounds, 0.75% hits; in the data active = inhibition above about 30%;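 also: 0% = vehicle wells and 100% = reference inhibitor control wells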
Target sequence (P9WHJ3 whole entry, looked up): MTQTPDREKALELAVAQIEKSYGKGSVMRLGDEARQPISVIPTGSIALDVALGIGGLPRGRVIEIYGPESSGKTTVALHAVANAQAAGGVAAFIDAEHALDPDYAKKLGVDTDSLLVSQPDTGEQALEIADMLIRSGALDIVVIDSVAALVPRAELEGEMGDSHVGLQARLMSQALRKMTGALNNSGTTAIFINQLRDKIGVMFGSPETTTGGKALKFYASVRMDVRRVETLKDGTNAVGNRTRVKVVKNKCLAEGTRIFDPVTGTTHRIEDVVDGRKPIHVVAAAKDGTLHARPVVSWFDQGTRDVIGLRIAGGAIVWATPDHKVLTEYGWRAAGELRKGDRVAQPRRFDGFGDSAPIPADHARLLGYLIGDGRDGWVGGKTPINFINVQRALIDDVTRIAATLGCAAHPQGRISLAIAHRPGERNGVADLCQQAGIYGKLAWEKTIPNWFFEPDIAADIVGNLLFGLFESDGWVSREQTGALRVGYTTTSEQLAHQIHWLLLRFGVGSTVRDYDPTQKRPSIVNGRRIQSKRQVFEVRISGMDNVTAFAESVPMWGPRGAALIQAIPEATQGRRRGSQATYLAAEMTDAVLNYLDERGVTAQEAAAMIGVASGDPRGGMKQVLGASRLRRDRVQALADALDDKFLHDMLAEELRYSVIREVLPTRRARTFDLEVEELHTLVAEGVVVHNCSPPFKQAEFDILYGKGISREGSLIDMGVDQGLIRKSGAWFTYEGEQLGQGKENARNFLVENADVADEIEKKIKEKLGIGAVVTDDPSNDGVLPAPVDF
3CLpro inhibitor: SARS-CoV 3CLpro protease inhibition | recombinant SARS-CoV 3CLpro, quenched FRET peptide cleavage | P0C6X7 | 290,000 compounds, 0.14% hits | inhibition, % at 6 µM | AID 1706; in the data active = inhibition above about 12%
CCHFV vOTU inh: blocks the CCHF virus ovarian tumor domain protease. 370,000 compounds, 0.55% hits. inhibition, % at 11.5 µM. AID 651958. CCHFV vOTU protease, Pep-AMC fluorescence; in the data active = inhibition above about 30%; also: 0% = vehicle wells with enzyme and 100% = no enzyme wells
* hit, by the source's call; ! = a repeat was not active.

What do the screens show for `CC(C)(C)c1ccc(NC(=O)N2CCS[C@H](c3ccccc3)CC2)cc1`?
PriA SSB inh: 5

Results for CCN(CC)CCN(C(=O)c1ccc2ccccc2c1)c1nc2ccc(OC)cc2s1 ?
DUSP3 inh: 39; PriA SSB inh: 31; RecA intein inh: 7; 3CLpro inhibitor: -4; CCHFV vOTU inh: 10

How did Cc1ccnc2nc(C(=O)Nc3nc(-c4ccccn4)cs3)nn12 do in these assays?
DUSP3 inh: 13; PriA SSB inh: 72*; RecA intein inh: -13; 3CLpro inhibitor: -2; CCHFV vOTU inh: 10

Results for COc1cc2c(cc1OC)C(C)N(C(=O)NC1CC(=O)N(c3ccc(F)cc3)C1)CC2 (centres undefined) ?
PriA SSB inh: 5

What do the screens show for `Cc1cc(O)ccc1Nc1nc(-c2cccs2)cs1`?
DUSP3 inh: 16; PriA SSB inh: 8; RecA intein inh: 30*; 3CLpro inhibitor: 0; CCHFV vOTU inh: 16

Results for O=C(COc1ccc(S(=O)(=O)NC2CCCCC2)cc1)NC1CCCCC1 ?
DUSP3 inh: -5; PriA SSB inh: 4; RecA intein inh: -1; 3CLpro inhibitor: 4; CCHFV vOTU inh: 7

What do the screens show for `N#Cc1sc2nc(-c3ccccc3)cc(-c3ccco3)c2c1N`?
DUSP3 inh: 5; PriA SSB inh: -2; RecA intein inh: 2; 3CLpro inhibitor: -2; CCHFV vOTU inh: 59*

What do the screens show for `N#Cc1nc(-c2ccco2)oc1N1CCN(c2ccccc2)CC1`?
DUSP3 inh: 5; PriA SSB inh: 38*; RecA intein inh: -2; 3CLpro inhibitor: 3; CCHFV vOTU inh: 2

What do the screens show for `Cc1nc2sccn2c1-c1nnc(SCC(=O)Nc2cc(C(F)(F)F)ccc2Cl)n1C`?
PriA SSB inh: -2

How did Cc1ccnc(Nc2ccc(NCCNC(=O)c3c(F)cccc3Cl)nn2)c1 do in these assays?
PriA SSB inh: 6

Results for Cc1cc(C)n(-c2ccnc(N3CCC(C(=O)N4CCN(c5ccccc5)CC4)CC3)n2)n1 ?
PriA SSB inh: -21

What do the screens show for `O=C(Nc1ccc2c(c1)OCO2)c1csc(Nc2ccccc2)n1`?
PriA SSB inh: 4

Results for COc1cc(C(=O)C(=O)c2cc(OC)c(O)c(OC)c2)cc(OC)c1O ?
DUSP3 inh: 53*; PriA SSB inh: -2; RecA intein inh: 6; 3CLpro inhibitor: -3; CCHFV vOTU inh: -15

How did O=C(c1ccco1)N1CCN(c2cc(C(F)(F)F)nc3ncnn23)CC1 do in these assays?
DUSP3 inh: 52*; PriA SSB inh: -9; RecA intein inh: 0; 3CLpro inhibitor: 2; CCHFV vOTU inh: 0

How did COc1ccc(NC(=S)NC(NC(=O)CCl)C(Cl)(Cl)Cl)c([N+](=O)[O-])c1 (centres undefined) do in these assays?
DUSP3 inh: -5; PriA SSB inh: 27; RecA intein inh: 55*; 3CLpro inhibitor: 3

Results for O=C(c1ccc(OC2CCN(CCc3ccccc3)CC2)cc1)N1CCC(CO)CC1 ?
DUSP3 inh: 51*; PriA SSB inh: 0; RecA intein inh: 1; 3CLpro inhibitor: -3; CCHFV vOTU inh: 20

What do the screens show for `CCN(CC)CCN(C(=O)c1cc2ccccc2cc1OC)c1nc2ccc(F)cc2s1`?
DUSP3 inh: 48; PriA SSB inh: 47*!; RecA intein inh: 15; 3CLpro inhibitor: -4; CCHFV vOTU inh: 20

How did CCS(=O)(=O)c1nc(S(=O)(=O)c2ccc(Cl)cc2)c(N2CCC(C(N)=O)CC2)s1 do in these assays?
DUSP3 inh: 56*; PriA SSB inh: -6; RecA intein inh: -1; 3CLpro inhibitor: 4; CCHFV vOTU inh: 10

Results for CCCN1CCCc2cc(CCNC(=O)c3c(OC)cccc3OC)ccc21 ?
PriA SSB inh: 80*

How did COc1cc(/C=C2\C(=N)N3N=C(S(=O)(=O)CC(C)C)SC3=NC2=O)ccc1OC(=O)c1ccco1 do in these assays?
DUSP3 inh: -17; RecA intein inh: 32*; 3CLpro inhibitor: 8

Results for COCCN1CCC(CNC(=O)c2ccccc2)CC1 ?
PriA SSB inh: -10

Results for Cc1ccnc2c1ccc1cccnc12 ?
PriA SSB inh: 103*; CCHFV vOTU inh: -9
